A selection: hits, their analogues and other compounds. The true share with any hit is near 3.2%.
LASV entry inh – blocks Lassa virus binding to or entry into cells. AID 540256. Lassa virus pseudotype entry inhibition, cell reporter. hit rate 1.2% among 300,000. Potency, µM (series often up to 37.9 µM), inactives show top-dose activity change, negative = inhibition, most hits filed as inhibitors; calls by dose curve; tested in HEK293 cells; note: nearly all actives have a fitted effect of over 50% in size
Vaccinia Venus – inhibitors of vaccinia virus (Venus reporter); Vaccinia virus Venus reporter expression, fluorescence; Potency, µM (doses to about 36.5 µM), for the others: top-dose activity change, negative = inhibition, actives largely listed as inhibitors; hit rate 0.46% among 330,000; calls by dose curve; tested in A549 cells; note: nearly all actives have a fitted effect of over 30% in size
VACV mCherry inh – inhibitors of vaccinia virus infection (mCherry reporter signal). Vaccinia virus mCherry reporter infection, fluorescence. Potency, µM (top dose mostly 36.5 µM), for inactives: at the top dose activity change, negative = inhibition, usual class: inhibitors. hit rate 0.63% among 310,000. AID 720579; calls by dose curve; tested in A549 cells; note: nearly all actives have a fitted effect of over 35% in size
FMDV antiviral – antivirals against foot and mouth disease virus. FMDV antiviral cell-based qHTS. Potency, µM (doses to about 57.9 µM), for inactives: at the top dose activity change, negative = inhibition, hits mostly inhibitors. hit rate 1.2% among 410,000; calls by dose curve; tested in HEK293T cells; note: read-out not given here; nearly all actives have a fitted effect of over 45% in size
Marburg entry inh – blocks Marburg virus binding to or entry into cells | Potency, µM (highest dose often 37.8 µM), for the others: top-dose activity change, negative = inhibition, usual class: inhibitors | Marburg virus pseudotyped entry inhibition, cell reporter | hit rate 1.8% among 300,000 | AID 540276; calls by dose curve; tested in HEK293 cells
* marks the source's active call; other numbers are inactive results; i = inactive; ? = inconclusive; . = not tested or not shown; [ ] = remark or other dose. % is set by controls: 0 for no effect and ±100 for the full control effect; potency is the fitted concentration of half-maximal effect.

SMILES	LASV entry inh	Vaccinia Venus	VACV mCherry inh	FMDV antiviral	Marburg entry inh
NC(=O)c1cccc(-c2cnc(N)c(C(=O)c3cccnc3)n2)c1	.	?	6.31µM*	-16.9%	.
CCCSc1nsc(NC(=O)CC)n1	?	-11.8%	i	-1.4%	12.6µM*
CCOC(=O)Cc1csc(NC(=O)CC)n1	1.2%	0.0%	-1.8%	.	3.3%
COC(=O)C[C@@H]1OC[C@H](Cc2ccccc2)N1S(=O)(=O)c1ccc(C)cc1	.	-17.5%	?	-1.9%	.
O=C(CCc1ccccc1)N/N=C\c1cc2c(cc1Br)OCO2	?	-11.9%	-15.6%	-4.8%	-19.0%
O=C(Cn1cnc2cc([N+](=O)[O-])ccc2c1=O)NC1CCS(=O)(=O)C1 (stereo not given)	.	.	.	-10.2%	.
Cc1ccc2[nH]cc(C(O)c3c[nH]c4ccc(C)cc34)c2c1	.	-13.8%	-12.7%	.	.
OC[C@@H]1CN(Cc2ccc(-c3ccccc3)cc2)C[C@H](n2cnc3c(NCc4ccncc4)ncnc32)O1	.	?	10µM*	-4.0%	.
O=C(Cc1c(F)cccc1Cl)NNC(=O)c1cccs1	.	.	.	6.6%	.
O=C(CSc1ncnc2ccccc12)Nc1cccc(S(=O)(=O)N2CCCC2)c1	15.6%[46.1 µM]	-23.0%	-13.9%	?	?
Cc1ccc(S(=O)(=O)/N=C(\CCl)N2CCOCC2)cc1	?	?	?	25.1µM*	?
O=C(COC(=O)/C=C/C(=O)OCC(=O)NC12CC3CC(CC(C3)C1)C2)NC12CC3CC(CC(C3)C1)C2	-20.9%	3.3%	-6.0%	?	8.91µM*
Cc1cc(Sc2ccc([N+](=O)[O-])cn2)ccc1Br	0.6%	-10.4%	-11.8%	-12.1%	?
NC1=NC[C@H](Cc2ccc(O)cc2)N1CCc1cc(C(F)(F)F)cc(C(F)(F)F)c1	.	-0.8%	-10.7%	-14.3%	.
Cc1cc(Sc2nnc(N)s2)c2ccccc2n1	.	.	.	14.1µM*	.
CCCN1CCc2cccc3c2[C@H]1Cc1ccc(O)c(O)c1-3	?	-8.9%	-1.1%	-20.5%	?
COc1ccc(/C=N/Nc2nccnc2Cl)cc1	8.2µM*	-7.0%	-13.5%	.	?
C=CCN(C)C1=NC(c2ccccc2)C(C(=O)OC)=C(C)N1CCOC (stereo not given)	.	.	.	.	3.8%[14.2 µM]
NS(=O)(=O)c1cccc(NC(=O)CSc2n[nH]c(-c3ccccc3Br)n2)c1	.	.	.	-13.0%	.
C(=N\Nc1nc(Nc2ccccc2)nc(N2CCOCC2)n1)/c1c[nH]c2ccccc12	?	.	.	3.2%	0.073µM*
COc1ccc(/C=N/Nc2nncc3ccccc23)cc1	?	-7.1%	-4.3%	3.55µM*	?
Cc1nc2cnc(OCc3ccccc3)nc2n(Cc2ccc(F)cc2)c1=O	.	.	.	-23.5%	.
Cc1ccc(N2CC(C(=O)N3CCOCC3)CC2=O)cc1Cl (stereo not given)	0.1%[46.1 µM]	-0.9%	-4.9%	32.1%	?
Cc1ccc(C(=O)OCC(=O)Nc2nc(-c3ccccc3)cs2)cc1NC(=O)c1ccco1	?	?	?	25.1µM*	?
O=C(Nc1cccc(C(F)(F)F)c1)NC1CCCCC1	3.98µM*	?	.	20.2%	13.5%
SMILES	LASV entry inh	Vaccinia Venus	VACV mCherry inh	FMDV antiviral	Marburg entry inh
CN1CCN(c2nc(-c3ccc(Cl)cc3)nc3ccccc23)CC1	?	-1.3%	-14.8%	-24.5%	?
C=C1C(=O)O[C@@H]2[C@H]1[C@@H](OC(=O)/C(C)=C/C)C/C(C)=C\C(=O)/C=C(\C)[C@@H]2O	.	11.2µM*	?	28.2µM*	.
O=C(COc1ccc(/C=N/NC(=O)c2cc3ccccc3o2)cc1Cl)Nc1ccccc1	8.91µM*	?	?	-69.2%	?
O=c1c([N+](=O)[O-])cc(C(F)(F)F)cn1Cc1c(Cl)cccc1Cl	4.2%	-10.0%	i	-11.3%	9.2%
COc1cc2c(cc1OC)C(C)N(C(=O)Nc1cc(C)cc(C)c1)CC2 (stereo not given)	.	.	.	-16.7%	.
COc1ccc(C(=O)/C(C#N)=N/Nc2cccc([N+](=O)[O-])c2)cc1	10.3µM*	.	.	?	14.6µM*
C=CCN1C(=O)C(CC(=O)Nc2ccc(OCCC)cc2)N(CCCN2CCN(Cc3ccccc3)CC2)C1=S (stereo not given)	?	11.2µM*	?	?	?

High-throughput results deposited in PubChem by National Center for Advancing Translational Sciences (NCATS).
